# From PubChem BioAssay
# Compounds with a hit are over-represented: about 27% of the library has one in this group of screens.
# Cav32 inh – Cav3.2 calcium influx blockers – cell-based, Fluo-4 calcium fluorescence, FDSS, MLSMR library, primary screen; actives 4% (n = 100,000); Cav3.2-expressing cells; active compounds read low; AID 449739, 2010; B-score at 10 µM; Voltage-dependent T-type calcium channel subunit alpha-1H (Homo sapiens), O95180;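 active = single-dose well whose peak fluorescence ratio is a statistical outlier from its plate by either plate-standardised score or position-corrected B-score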
# CYP2C19 activ – human CYP2C19 activators, primary screen, biochemical, luminescence. Cytochrome P450 2C19 (Homo sapiens), P33261. recombinant CYP2C19, luciferin-H EGE luminescence; active compounds read high; 0 = fully inhibited enzyme, 1 = untreated enzyme. activation factor at 5 µM. 96,000 tested, under 10 active. AID 1025, 2008;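 active = activation factor of at least 2 at 5 µM in the primary screen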;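 note: 0 = wells with 2.5 mM tranylcypromine and 1 = vehicle-only wells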
# CYP2C9 inhib – blockers of cytochrome P450 2C9 activity – biochemical, luminescence, ADME assay, primary screen; P11712; CYP2C9 Supersomes, luciferin-H conversion; inhibition, % at 5 µM; actives 20% (n = 96,000); AID 777, 2007;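 active = blocking of liver enzyme CYP2C9 beyond about 50% at 5 µM, limit read from the data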
# Target sequence (P11712 whole entry, looked up): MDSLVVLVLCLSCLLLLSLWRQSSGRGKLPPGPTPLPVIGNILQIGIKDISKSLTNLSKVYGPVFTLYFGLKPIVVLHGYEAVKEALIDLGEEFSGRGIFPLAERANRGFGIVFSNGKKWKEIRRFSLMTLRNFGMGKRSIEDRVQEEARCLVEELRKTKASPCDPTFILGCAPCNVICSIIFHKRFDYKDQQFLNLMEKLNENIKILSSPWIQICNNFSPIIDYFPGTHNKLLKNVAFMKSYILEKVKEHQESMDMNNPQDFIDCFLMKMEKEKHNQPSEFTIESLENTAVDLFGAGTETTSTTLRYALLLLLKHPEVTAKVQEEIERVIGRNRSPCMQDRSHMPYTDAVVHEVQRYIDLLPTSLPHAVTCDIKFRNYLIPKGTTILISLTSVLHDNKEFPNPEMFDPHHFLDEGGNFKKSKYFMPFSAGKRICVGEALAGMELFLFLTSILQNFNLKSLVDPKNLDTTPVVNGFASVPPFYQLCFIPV
# CYP2C9 activ – human CYP2C9 activators, primary screen, biochemical, luminescence | Cytochrome P450 2C9 (Homo sapiens), P11712 | recombinant CYP2C9, luciferin-H conversion; active compounds read high; factor 1 = untreated enzyme, 0 = blocked | activation factor at 5 µM | actives 1.4% (n = 96,000);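 active = activation factor of 2 or more for CYP2C9 at a 5 µM dose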;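 note: 0 = sulfaphenazole-blocked wells and 1 = vehicle-only wells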
# CYP2C19 inh – blockers of cytochrome P450 2C19 activity – biochemical, luminescence, ADME assay, primary screen. P33261. CYP2C19 Supersomes, luciferin-H EGE luminescence, 30 min. inhibition, % at 5 µM. actives 21% (n = 96,000). AID 778, 2007;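 active = CYP2C19 inhibition above a set limit at 5 µM in the primary screen, cut at about 50% in these data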;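 note: plate controls were negative control wells for no effect and 2.5 mM tranylcypromine positive control for full effect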
# Active calls of the source: *; / = no result shown.
SMILES,Cav32 inh,CYP2C19 activ,CYP2C9 inhib,CYP2C9 activ,CYP2C19 inh
COc1ccccc1N1CCN(C(=O)CSc2nc3ccccc3[nH]2)CC1,0.0362,0.7,43.8,0.6,32.6
CCN(C(=O)CSc1nnc(-c2ccccc2Cl)n1C1CCCC1)C1CCS(=O)(=O)C1 (stereo not given),0.734,1,78.8*,0.2,2.2
Cc1ccc(CSc2nc3sc(C)c(C)c3c(=O)n2Cc2ccco2)cc1,-2.91,0.6,49.2,0.5,35.3
O=C(Cn1nnc2ccccc21)NC1CCCCC1,0.358,0.5,-0.8,1,54.7*
CCCCCCCCCC(=O)N/N=C(\C)c1cccnc1,-2.17,/,/,/,/
COc1ccc(Cl)cc1NC(=O)CN(C1CCCCC1)S(C)(=O)=O,-4.31*,0,90.4*,0.1,98.7*
CCN(CC)C(=S)SCC(=O)c1ccc(F)cc1,-1.71,1.1,-41.3,1.4,-5.9
CCCCNC(=O)c1ccc(CS(=O)(=O)c2ccc(OC)cc2)o1,0.857,0.9,-1.0,1,10.7
CC(=O)Nc1ccc(C(=O)CSc2nnc3scc(-c4ccccc4)n23)cc1,0.195,0.7,58.2*,0.4,33.8
COC(=O)C1=NN(C(=O)c2ccccc2)C(C)(O)C1 (stereo not given),-0.0752,1,-9.4,1.1,-3.6
CC(=O)c1ccc(N2CCC(c3cc(-c4ccc(Cl)cc4Cl)n[nH]3)CC2)c([N+](=O)[O-])c1,-0.019,0.5,58.8*,0.4,51.2*
CCOC(=O)CN1C2=NCCN2c2ccccc21,0.662,1.1,-11.9,1.1,-14.2
CCC1=C(OC(=O)N(CC)CC)N2C(=O)OC(=NCC3CC3)[C@]2(Cc2ccccc2)[C@H]2C1=CC[C@H]1C(=O)N(CC)C(=O)[C@H]12,-0.54,/,/,/,/
COc1ccccc1C1CC(c2cccs2)=Nc2ccccc2S1 (stereo not given),-3.62,0.1,80.5*,0.2,89.9*
CC1=CC(C)(C)Nc2ccc(C)cc21,1,0.9,-20.9,1.2,9.0
CCOc1ccccc1OCCCOc1ccc([N+](=O)[O-])cc1Cl,-1.85,/,/,/,/
O=C(CCc1ccccc1)Nc1ccccc1F,/,0.2,24.7,0.8,76.4*
COc1ccccc1OCCn1c(CO)nc2ccccc21,-0.316,0.4,17.7,0.8,55.8*
CCc1nnc(NC(=O)CSc2nnc(-c3c[nH]c4ccccc34)n2CC)s1,-0.0741,0.8,56.8*,0.4,24.0
COc1cccc(-n2c(SC3CCOC3=O)nc3ccccc3c2=O)c1 (stereo not given),0.0597,/,/,/,/
CCCCn1c(SCC(=O)N2c3ccccc3Sc3ccccc32)nc2c1c(=O)n(C)c(=O)n2C,-4.8*,/,/,/,/
COc1ccc(S(=O)(=O)Nc2nnc(C(C)C)s2)cc1,0.0507,1.1,34.7,0.7,-14.9
CCCOc1ccc(Br)cc1/C=N/O,-4.87*,0.7,26.4,0.7,34.1
O=C(CSc1nc(-c2ccco2)cc(C(F)(F)F)n1)Nc1cccnc1,-0.59,0.7,53.2*,0.5,26.2
CCn1cc(S(=O)(=O)CC(=O)Nc2ccc(OC)cc2)c2ccccc21,9.23e-05,0.4,47.8,0.5,56.1*
SMILES,Cav32 inh,CYP2C19 activ,CYP2C9 inhib,CYP2C9 activ,CYP2C19 inh
BrC(=C\c1ccccc1)/C=N/N1CCN(c2ccccn2)CC1,0.428,0.8,-3.5,1,21.8
Cc1ccc(S(=O)(=O)NC(C)C(c2cccs2)N2CCN(C)CC2)cc1 (stereo not given),0.302,/,/,/,/
COC(=O)CSc1nnc(CNc2ccc(Cl)cc2)n1-c1ccccc1,-0.196,0.5,26.7,0.7,53.8*
CCCC(=O)Nc1ccc(Cl)c(NC(=O)c2cccnc2Cl)c1,0.137,1,8.0,0.9,1.6
CCOC(=O)c1sc(NC(=O)c2cc3c(C)nn(-c4ccccc4)c3s2)nc1C,/,1,4.2,1,-3.5
CC(C)Sc1nc2sc(-c3ccccc3)cc2c(=O)n1N,1.72,0.7,32.3,0.7,27.3
O=C(O)C1C2C=CC(C3CC23)C1C(=O)N1CCc2ccccc21 (stereo not given),0.449,1.2,-7.6,1.1,-17.1
O=C(COC(=O)c1cccs1)c1ccc2c(c1)OCCO2,-1.74,0.2,86.8*,0.1,83.2*
CCc1cccc2c(C#N)cn(CC(=O)NCCOC)c12,0.182,0.7,0.7,1,32.6
COCCCN1C(=O)c2ccc(C(=O)O)cc2C1=O,0.399,1.1,-1.5,1,-8.9
CCCCCCN(C(=O)CCCCCN1C(=O)NC(c2ccc(Cl)cc2)C(C(=O)OCc2ccccc2)=C1C)C(C(=O)NCCCC)c1ccc(OCC(=O)OC)c(C(=O)OC)c1 (stereo not given),-1.08,/,/,/,/
CCOCC(=O)Nc1nc2ccc(OCC)cc2s1,0.937,0.5,31.9,0.7,51.5*
Cn1cc(S(=O)(=O)CC(=O)Nc2ccc(Br)cc2)c2ccccc21,-1.26,0,-0.7,1,99.4*
O=C(CSCc1ccccc1)N1CCN(c2ccc(F)cc2)CC1,-0.451,0.5,21.1,0.8,49.4
COc1ccc(Cl)cc1S(=O)(=O)N1CCN=C1C,0.0374,0.1,-71.8,1.7,90.4*
Cc1ccc(-c2nn(C)c(=O)c3ccccc23)cc1CNS(C)(=O)=O,1.18,0.9,-134.7,2.3*,6.1
c1ccn(-c2ncnc3sc4c(c23)CCCC4)c1,-0.0351,0,34.5,0.7,96.4*
C=CCn1c(COc2cccc3ccc(C)nc23)nnc1SCC(N)=O,0.325,1,-13.8,1.1,-2.6
O=C(c1ccco1)N1CCN(CC(O)Cn2c3ccccc3c3ccccc32)CC1 (stereo not given),-4.84*,0.2,88.0*,0.1,83.3*
COc1ccc(/C(O)=C2/C(=O)C(=O)N(c3ncccn3)C2c2ccc(OC)c(OC)c2)cc1 (stereo not given),/,1.2,-24.8,1.2,-17.2
Cc1nc(N2CCC(C)CC2)c2c(C)c(C(=O)O)sc2n1,1.1,1.1,-8.4,1.1,-7.0
Nc1c(O)cccc1C(=O)O,-1.69,/,/,/,/
Cc1ccc(-c2csc3nnc(SCC(=O)Nc4cccc(C)n4)n23)cc1,/,0.4,53.2*,0.5,57.3*
